Compound activity as filed in PubChem BioAssay.
HP1b binding inh = inhibitors of HP1-beta chromodomain binding to methylated histone tails. Potency, µM (doses to about 114 µM), for the others: top-dose activity change, negative = inhibition, actives largely listed as inhibitors. AID 540317. 0.56% of 390,000 active. P83916. AlphaScreen HP1-beta / biotin-H3K9me3 peptide binding; further: nearly all actives have a fitted effect of over 70% in size
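HP1-beta protein (50 nM final) preincubated 30 min at room temperature with biotinylated H3(1-18)K9me3 peptide (50 nM) in PBS pH 7.4, 0.01% Tween-20, then compound added for 30 min. AlphaScreen streptavidin donor/nickel chelate acceptor beads (10 ug/mL final), 30 min dark, luminescence read.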
BAZ2B block = blocks human BAZ2B. Q9UIF8. AlphaScreen BAZ2B-H3K14Ac peptide displacement. Potency, µM (highest dose often 114 µM), for the others: at the top dose activity change, negative = inhibition, usual class: inhibitors. 4.4% of 360,000 active; further: on the % scale 0 is the no-effect control and ±100 the full control effect; nearly all actives have a fitted effect of over 60% in size
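BAZ2B (50 nM) with biotin-H3(5-23)K14Ac peptide (50 nM) in PBS pH 7.4, 0.01% Tween-20, preformed 30 min, then compound 30 min at room temperature; top concentration 110uM. AlphaScreen streptavidin donor/nickel chelate acceptor beads (10 ug/mL final), 20 min dark, signal read.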
ALOX12 inh = blocks human arachidonate 12S-lipoxygenase; Potency, µM (top dose mostly 108 µM), inactives show at the highest dose activity change, negative = inhibition, actives largely listed as inhibitors; AID 1671190; P18054; purified 12hLO, xylenol orange hydroperoxide absorbance; 1.1% of 580,000 active; further: on the % scale 0 is the no-effect control and ±100 the full control effect
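Purified human 12hLO at 150 nM in 25 mM Hepes, 0.01% Triton X-100, pH 7.0, preincubated 15 min at room temperature with compound. Reaction started with 40 uM arachidonic acid, 30 min at room temperature. Hydroperoxide measured by Fe-xylenol orange, 573/405 nm absorbance ratio.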
PLK1 PBD block = PLK1 (human) polo-box domain binding inhibition; 2.8% of 360,000 active; Plk1 PBD binding of FITC phosphopeptide, fluorescence polarization; P53350; Potency, µM, inactives show max response, negative = inhibition, hits mostly inhibitors; AID 720504; further: series mostly up to about 57 µM; on the % scale 0 is the no-effect control and ±100 the full control effect; nearly all actives have a fitted effect of over 65% in size
JMJD2A Tudor inh = inhibitors of human JMJD2A Tudor domain. Potency, µM (highest dose often 114 µM), inactives show top-dose activity change, negative = inhibition, hits mostly inhibitors. AlphaScreen JMJD2A-Tudor / H3K4me3 peptide binding. 4.4% of 390,000 active. O75164; further: on the % scale 0 is the no-effect control and ±100 the full control effect; nearly all actives have a fitted effect of over 50% in size
Target sequence (O75164 whole entry, looked up, the tested form may be a part): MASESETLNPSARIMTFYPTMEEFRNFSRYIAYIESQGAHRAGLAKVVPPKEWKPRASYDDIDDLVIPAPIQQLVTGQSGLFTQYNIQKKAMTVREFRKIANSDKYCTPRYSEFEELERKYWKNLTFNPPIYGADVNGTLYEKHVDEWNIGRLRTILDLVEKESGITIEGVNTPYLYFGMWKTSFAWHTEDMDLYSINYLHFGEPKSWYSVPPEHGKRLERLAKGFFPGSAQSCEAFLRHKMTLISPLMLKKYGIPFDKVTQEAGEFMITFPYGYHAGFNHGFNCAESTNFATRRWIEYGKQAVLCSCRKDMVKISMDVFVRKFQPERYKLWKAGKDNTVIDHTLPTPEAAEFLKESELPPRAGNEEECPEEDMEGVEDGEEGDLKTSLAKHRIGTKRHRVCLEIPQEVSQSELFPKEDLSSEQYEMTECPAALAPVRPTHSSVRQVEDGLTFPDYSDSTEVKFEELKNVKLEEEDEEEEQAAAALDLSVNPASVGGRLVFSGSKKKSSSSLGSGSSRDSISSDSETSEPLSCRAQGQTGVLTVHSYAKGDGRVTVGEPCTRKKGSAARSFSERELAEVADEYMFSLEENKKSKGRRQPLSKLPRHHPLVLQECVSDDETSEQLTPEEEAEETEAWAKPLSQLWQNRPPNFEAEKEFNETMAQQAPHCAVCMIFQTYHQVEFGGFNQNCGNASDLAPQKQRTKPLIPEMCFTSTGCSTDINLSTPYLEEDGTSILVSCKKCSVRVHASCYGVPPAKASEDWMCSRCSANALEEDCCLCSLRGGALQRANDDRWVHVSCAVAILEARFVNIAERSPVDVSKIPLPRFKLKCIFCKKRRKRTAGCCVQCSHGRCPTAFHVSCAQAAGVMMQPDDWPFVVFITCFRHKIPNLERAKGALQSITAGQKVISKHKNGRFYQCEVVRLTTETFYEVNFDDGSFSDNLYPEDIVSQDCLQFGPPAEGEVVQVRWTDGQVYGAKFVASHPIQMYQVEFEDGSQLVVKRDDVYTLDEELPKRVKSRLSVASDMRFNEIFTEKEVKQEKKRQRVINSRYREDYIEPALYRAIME
G9a inh = blocks human histone lysine methyltransferase G9a; G9a H3K9 monomethylation, AlphaScreen, 2 h; Potency, µM (doses to about 102 µM), for inactives: at the top dose activity, negative = inhibition, usual class: inhibitors; AID 504332; 8.8% of 350,000 active; further: on the % scale 0 is the no-effect control and ±100 the full control effect; nearly all actives have a fitted effect of over 75% in size
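Methyltransferase reactions run at room temperature for 2 h (20 nM enzyme, 500 nM biotin-H3K9 peptide, 20 uM SAM) after a 15 min compound preincubation; product detected by AlphaScreen beads and anti-H3K9me1 antibody.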
Numbers without * were called inactive; u = inconclusive; x = not tested or not shown; [ ] = dose if it differs, or a comment. In the library only some 9% were active in any assay of this set; here they are far more common. The call rests on the fitted dose curve; in most records, active means well fitted curve in the direction sought with a large enough effect; inconclusive means small, poorly fitted or top-dose-only effect, or another doubt; inactive means no such curve, though single readings can be large; an effect the other way counts as inactive or inconclusive. Potency means the concentration at half of the fitted maximal effect.

SMILES	HP1b binding inh	BAZ2B block	ALOX12 inh	PLK1 PBD block	JMJD2A Tudor inh	G9a inh
Cc1cc(=O)n2c(nc3ccccc32)[nH]1	14%	-4%	0%	-5%	-18%	14%[59 µM]
Cc1c(C(=O)OCc2nc3ccsc3c(=O)[nH]2)oc2ccccc12	42%	5%	357%	-2%	-13%	12%[12.7 µM]
COC(=O)c1ccc(C(=O)Nc2ccc(-c3nc4cc(NC(=O)c5ccc(C(=O)OC)cc5)ccc4o3)cc2)cc1	5%	-1%	0%	x	-23%	3%[59 µM]
CC(C)CC(=O)NC1CCN(C(=O)N2CC3CC(C2)[C@H]2CCCC(=O)N2C3)CC1 (stereo not given in full)	x	x	59%	x	x	x
O=C(C1CCCN(S(=O)(=O)c2cccc3nonc23)C1)N1CCN(c2cccc(C(F)(F)F)c2)CC1 (stereo not given)	-1%	u	u	x	-24%	u
Clc1nc(Cl)nc(N(c2ccccc2)c2ccccc2)n1	5%	79µM*	u	-6%	25µM*	50µM*
C#CCOCCOCCOCCNc1nc(N2CCN(C(=O)CCCCCCCCCCNC(=O)[C@H](CCCCN)n3cc(C)nn3)CC2)nc(N2CCN(C(=O)CCCCCCCCCCNC(=O)[C@H](CCCN=C(N)N)n3cc(C[C@@H](C)CC)nn3)CC2)n1	u	u	x	10%	56µM*	-7%[2.33 µM]
CCOC(=O)C1(C)CCN1C(=O)c1ccc(OC)cc1 (stereo not given)	x	x	3%	-3%	x	x
CC(=O)Nc1ccc(NC(=O)c2cc(-c3ccco3)nc3ccccc23)cc1	x	x	11µM*	x	x	x
O=C(NC1CCCCC1)C(c1ccc(F)cc1)N(CCN1CCOCC1)C(=O)c1ccc(-c2ccccc2)[nH]1 (stereo not given)	24%	-21%	9%	-7%	-12%	4%
Cc1nc(NC2CC2)sc1C(=O)N1CCC(C(N)=O)CC1	x	x	46%	x	x	x
CCOC(=O)N1CCN(S(=O)(=O)c2ccc(C(=O)N(CCN(C)C)c3nc4ccc(CC)cc4s3)cc2)CC1	-1%	u	-18%	-7%	u	50µM*
CN1c2cc(C(=O)Nc3ccc4c(c3)OCCO4)ccc2C(=O)N2CCCCCC21 (stereo not given)	x	x	-3%	x	x	x
COc1ccc2ccc(O)c(CN3CCN(S(=O)(=O)c4cc([N+](=O)[O-])ccc4C)CC3)c2c1	22%	-7%	-12%	-22%	-29%	1.3µM*
NC(=O)c1cccnc1Oc1cccc(Cl)c1	u	16%	0%	27µM*	20µM*	1%[12.7 µM]
CC(=O)c1cn(CCOc2ccccc2F)c2ccccc12	x	x	-6%	x	x	x
COC(=O)c1c(C)oc2ccc(N(C(=O)c3ccncc3)S(=O)(=O)c3cc(C)c(C)cc3C)cc12	12%	-26%	-26%	x	-31%	10µM*
Cc1cccc(NC(=O)c2n[nH]c([N+](=O)[O-])c2Br)c1C	43%	-25%	u	0%	-4%	40µM*
COc1ccccc1C(=O)N1CCC2(CNc3ccccc3[S+](=O)([O-])N2)C1 (stereo not given)	x	x	8%	x	x	x
Cc1ccc(S(=O)(=O)N2C[C@@]3(O)Cn4c(=O)ccc(=O)n4C[C@@]3(OC(=O)NCC3CCCCC3)C2)cc1	x	x	-13%	-28%	x	x
Cc1nc2cc(NC(=O)N3c4ccccc4CC3C)ccc2o1 (stereo not given)	23%	2%	15%	-7%	-10%	6%[12.7 µM]
C[C@@H]1NC(=O)c2cc([N+](=O)[O-])cc(I)c2OCC[C@@H](C(N)=O)NC(=O)[C@H](CCC(=O)O)NC1=O	x	u	x	x	x	28µM*
Cc1ccccc1[C@H]1C[C@@H](O)[C@@H](O)[C@@H]1NC(=O)c1nc2ccccc2s1	x	x	45µM*	x	x	x
Cc1cc2cc(CNC(=O)Nc3ccccc3)ccc2n1C	u	4%	10%	-9%	u	32µM*
C=CCNC(=O)COC(=O)c1ccc(Cl)c(S(=O)(=O)N(Cc2ccccc2)c2ccccc2)c1	35%	3%	-12%	-2%	-23%	32µM*
SMILES	HP1b binding inh	BAZ2B block	ALOX12 inh	PLK1 PBD block	JMJD2A Tudor inh	G9a inh
COc1ccc2nc(-c3ccccn3)[nH]c2c1	45%	u	-10%	0%	-13%	35µM*
COc1ccc2cc1Oc1ccc(cc1)C[C@H]1c3c(cc(OC)c4c3Oc3c(ccc5c3[C@H](C2)N(C)CC5)O4)CCN1C	u	x	x	-4%	20µM*	x
CCOC(=O)c1[nH]c(C)c(/C(C)=N\O)c1C	-6%	x	15%	-7%	-27%	x
O=C(/C=C/c1ccccc1[N+](=O)[O-])c1ccc(F)cc1	6%	-16%	-4%	-13%	-3%	40µM*
CCNS(=O)(=O)c1ccc(OCCNS(C)(=O)=O)cc1	21%	22%	-3%	-9%	89µM*	-7%[59 µM]
C1CNC(CN2CCOCC2)C1 (stereo not given)	x	x	8.9µM*	x	x	x
COc1ccc(OC)c(CCNC(=O)Cn2nc(C)c3c(C)n(-c4ccccc4)nc3c2=O)c1	22%	-8%[57.1 µM]	9%	-18%	-8%	27%
O=C(NCc1ccccn1)c1ccc(-c2ccc(N3CCCCC3)nc2)cc1	x	x	0%	x	x	x
COc1cccc(OC)c1C(=O)NCCc1csc(-c2ccccn2)n1	x	x	44%	x	x	x
Cc1ccc[n+](Cc2ccc([N+](=O)[O-])cc2)c1	42%	-7%	-8%	-4%	5%	u
CCC(C)(C)C(=O)O[C@H]1C[C@@H](C)C=C2C=C[C@H](C)[C@H](CC[C@@H]3C[C@@H](O)CC(=O)O3)[C@H]21	10%	u	7%	30µM*	u	21%[12.7 µM]
Oc1c(N=NC(=S)Nc2ccccc2F)c2ccccc2n1Cc1ccccc1	u	u	-13%	-8%	u	18µM*
CCOC(=O)c1c(C)[nH]c(C2=NNC(=Nc3ccccc3OC)SC2)c1C	u	u	-7%	2%	50µM*	u
Cc1cccnc1C(NC(=O)C1CCN(CCOc2ccc(Cl)cc2Cl)CC1)c1ccc(Cl)cc1 (stereo not given)	x	x	u	4%	x	x
CC(=O)Oc1ccc(-c2ccc(C(=O)NCCc3ccc(S(N)(=O)=O)cc3)cc2)cc1	-21%	-6%	-22%	-21%	-22%	71µM*
CC(Sc1nccn1C)C(=O)Nc1ccc(Cl)cn1 (stereo not given)	4%	-2%	-15%	0%	-13%	-26%
